ALOX12 inh: ALOX12 (human) lipoxygenase inhibition | purified 12hLO, xylenol orange hydroperoxide absorbance | Potency, µM (highest dose often 108 µM), without a hit: top-dose activity change, negative = inhibition, usual class: inhibitors | 580,000 compounds, 1.1% hits | AID 1671190; further: potency means the concentration at half of the fitted maximal effect
Target sequence (P18054 whole entry, looked up): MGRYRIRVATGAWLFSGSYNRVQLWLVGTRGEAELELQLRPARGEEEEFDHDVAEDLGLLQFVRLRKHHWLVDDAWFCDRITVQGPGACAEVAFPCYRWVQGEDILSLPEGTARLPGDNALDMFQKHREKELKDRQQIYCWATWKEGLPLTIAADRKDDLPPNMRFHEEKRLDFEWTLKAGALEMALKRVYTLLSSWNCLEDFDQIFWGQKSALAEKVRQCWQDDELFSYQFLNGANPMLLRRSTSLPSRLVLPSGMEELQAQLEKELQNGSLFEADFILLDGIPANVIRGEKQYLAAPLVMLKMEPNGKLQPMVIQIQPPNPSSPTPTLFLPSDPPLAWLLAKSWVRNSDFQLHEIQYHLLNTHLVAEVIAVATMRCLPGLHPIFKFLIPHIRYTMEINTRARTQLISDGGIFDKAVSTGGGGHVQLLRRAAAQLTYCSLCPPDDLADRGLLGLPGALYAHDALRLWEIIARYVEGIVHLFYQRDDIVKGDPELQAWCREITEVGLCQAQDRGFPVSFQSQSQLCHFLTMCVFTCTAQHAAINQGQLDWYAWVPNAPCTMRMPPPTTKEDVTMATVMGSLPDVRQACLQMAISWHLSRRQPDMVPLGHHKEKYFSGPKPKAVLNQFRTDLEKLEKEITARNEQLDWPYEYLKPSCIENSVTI
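Hydroperoxide product was detected by ferrous iron/xylenol orange as the 573 to 405 nm absorbance ratio. Arachidonic acid at 40 uM (final) was turned over for 30 min at room temperature by 150 nM human 12hLO, pH 7.0 Hepes buffer, after 15 min compound preincubation.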
HT1080 IDH1KD tx: toxicity to HT-1080 IDH1 knockdown cells (counter line). AID 686971. Potency, µM (top dose mostly 46.1 µM), for the others: at the highest dose activity, negative = toxicity, hits mostly cytotoxic. HT-1080 IDH1 knockdown viability, ATP luminescence, 48 h. 360,000 compounds, 2% hits;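 further: potency means the concentration at half of the fitted maximal effect; 0% = DMSO wells and -100% = cell-free medium wells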
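Luminescent ATP read-out (CellTiter-Glo, 10 min at room temperature) after 48 h compound exposure at 37 °C gave viability of IDH1-knockdown HT-1080 cells. Activity was normalised to DMSO and cell-free wells, then fitted as concentration-response curves.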
IL-1B inflam inh: inhibitors of inflammasome signaling (IL-1 beta secretion) | activity change, % at 57.5 µM | 360,000 compounds, 4.7% hits | THP-1 LPS/ATP IL-1B secretion, AlphaLISA, 16 h; active compounds read low; in the data active means activity change below about -50%; inconclusive means mostly about -30% to -49%
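Secreted IL-1B measured by AlphaLISA bead assay after 16 h compound exposure of THP-1 cells; compounds (final up to 57.5 uM) added 1 h before LPS (250 ng/mL) and ATP (1.25 mM) stimulation; lower signal means less secretion.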
TDP1 cell CPT: DT40-hTDP1 cell growth loss with CPT; chicken DT40 Tdp1-/-;hTDP1 cells + 20 nM CPT, ATP luminescence, 48 h; Potency, µM (top dose mostly 46.2 µM), inactives show at the top dose activity change, negative = growth inhibition, most hits filed as inhibitors; 420,000 compounds, 12% hits; AID 686979; further: potency means the concentration at half of the fitted maximal effect; nearly all actives have a fitted effect of over 55% in size
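Chicken DT40 Tdp1-/- cells complemented with human TDP1, 400 cells/well, exposed to compounds plus 20 nM camptothecin for at least 48 h at 37 C; viability read as ATP content by CellTiter-Glo luminescence.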
DT40 TDP1 no CPT: qHTS for Inhibitors of human tyrosyl-DNA phosphodiesterase 1 (TDP1): qHTS in cells in absence of CPT | DT40 Tdp1-/- hTDP1 cells, no CPT, ATP luminescence, 48 h | Potency, µM (top dose mostly 46.2 µM), without a hit: top-dose activity change, negative = growth inhibition, usual class: inhibitors | 420,000 compounds, 15% hits; further: potency means the concentration at half of the fitted maximal effect; nearly all actives have a fitted effect of over 55% in size
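Stably hTDP1-transfected Tdp1-null chicken DT40 cells were treated with library compounds minus camptothecin and grown for at least 48 hr at 37 °C, after which cellular ATP was quantified by luminescence.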
HT1080NT lethal: kills 2HG-producing HT-1080-NT fibrosarcoma cells | 360,000 compounds, 1.6% hits | HT-1080-NT fibrosarcoma viability, CellTiter-Glo ATP luminescence, 48 h | Potency, µM (top dose mostly 46.1 µM), for inactives: at the highest dose activity, negative = less viability, actives largely listed as cytotoxic;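 further: NT is the 2HG producing partner of a matched IDH1 knockdown line; potency means the concentration at half of the fitted maximal effect; 0% = DMSO-treated cells and -100% = media-only wells without cells; nearly all actives have a fitted effect of over 55% in size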
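Fibrosarcoma NT cells, 750 per well in 5% FBS RPMI, were exposed to compound for 48 hours. Viability: CellTiter-Glo luminescence.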
An asterisk follows results filed as active; ? = inconclusive; . = no result given; [ ] = remark or other dose. Shown is part of a subset that was picked to be rich in hits. Unless noted, the call rests on the fitted dose curve; in most records, active means well fitted curve in the direction sought with a large enough effect; inconclusive means small, poorly fitted or top-dose-only effect, or another doubt; inactive means no such curve, though single readings can be large; an effect the other way counts as inactive or inconclusive. Unless noted, on the % scale 0 is the no-effect control and ±100 the full control effect.

SMILES | ALOX12 inh | HT1080 IDH1KD tx | IL-1B inflam inh | TDP1 cell CPT | DT40 TDP1 no CPT | HT1080NT lethal
COc1cc(/C=N/Nc2nncc3ccccc23)cc(OC)c1OC | 34% | -4% | -30 | 21µM* | 12µM* | -5%
Cc1cccc(/C=C2/Sc3ccc(C(=O)NCCCN4CCOCC4)cc3NC2=O)c1 | -19% | . | . | . | . | .
CCn1nc(C)cc1S(=O)(=O)N[C@@H]1COCC[C@@H]1OCc1ccccc1 | 74% | . | . | . | . | .
NC(Cc1ccc(Cl)cc1)c1csc(Nc2ccc(-c3ccccc3)nn2)n1 (stereo not given) | 1% | -24% | -50* | 6.5µM* | -90% | ?
O=C(Cc1c[nH]c2ncc(-c3ccc(F)c(Cl)c3)cc12)NCc1cccnc1 | 5%[176 µM] | . | . | . | . | .
COc1ccc(OC)c(-c2nc(C(=O)NC3CCN(Cc4ccccc4)CC3)cc3c2[nH]c2ccccc23)c1 | -22% | ? | -15 | 10µM* | 12µM* | ?
O=C(NCCN1CCC(n2c(=O)[nH]c3ccccc32)CC1)c1ccncc1 | ? | -13% | -28 | -48% | -47% | -18%
CCOc1ccc(C(=O)C(C)OC(=O)C2CCN(c3ccc(C(F)(F)F)cn3)CC2)cc1 (stereo not given) | -7% | -11% | 25 | 16µM* | 23µM* | -14%
CCOc1ccc(NC(=O)C2CCN(C(=O)c3ncn4c3COC(c3ccc(F)cc3)C4)CC2)cc1 (stereo not given) | 65% | . | . | . | . | .
COc1ccccc1CC(=O)c1ccc(OCc2ccccc2)cc1 | 5% | -5% | -7 | ? | ? | -20%
C=CCC[C@@H](Cc1ccc(F)cc1)C(=O)OC[C@@H]1CCCN1C(=O)[C@@H](CC=C)CC(=O)N[C@@H](CO)Cc1ccccc1 | ? | -1% | ? | 15µM* | 16µM* | -26%
C=CCOC(=O)C1=C[C@@H](c2cn(C(C)=O)c3ccccc23)C[C@@H](OCc2ccc(CO)cc2)O1 | ? | -14% | 13 | ? | ? | -4%
Cc1cc(Cl)ccc1OCCCC(=O)N/N=C/c1cccc([N+](=O)[O-])c1 | -2% | 3% | -2 | 15µM* | ? | -1%
O=C(C1CCCCC1)N1CCCC(c2noc(COc3ccccc3)n2)C1 (stereo not given) | 23% | . | . | . | . | .
O=C(NCc1ccc2c(c1)OCCO2)N1CCN(S(=O)(=O)c2c(Cl)cccc2Cl)CC1 | 7% | . | . | . | . | .
COc1ccc2c(c1)-c1c(ssc1=S)C(C)(C)N2S(=O)(=O)c1ccc(C)cc1 | ? | 6.5µM* | 10 | 15µM* | 5.2µM* | ?
CN1[C@@H](CCC(=O)Nc2ccccc2)CNC(=O)[C@@H]2[C@H]1CCN2Cc1cccc(OC(F)(F)F)c1 | 0% | . | . | . | . | .
O=C(C=Cc1ccccc1)c1c[nH]c2ccccc2c1=O | -10% | ? | -98* | 6.5µM* | 6.5µM* | 8.2µM*
O=C(c1ccc(F)cc1)c1cn(Cc2ccccc2F)c2cc3c(cc2c1=O)OCCO3 | 6% | . | . | ? | 21µM* | .
CCNC(=S)N=Nc1c(O)n(Cc2ccc(Cl)cc2)c2ccccc12 | ? | ? | -5 | 16µM* | ? | ?
Cc1cc(C(C)(C)C)cc(C)c1S(=O)(=O)N1CCN(Cn2nc(C)c3ccccc3c2=O)CC1 | 3% | . | . | . | . | .
Cc1ccccc1Nc1nc(N)nc(CSCC(=O)Nc2cccc(Br)c2)n1 | 16% | -1% | -5 | ? | 16µM* | 2%
COc1ccc(NC(=S)N(CCc2c(C)[nH]c3ccc(C)cc23)Cc2cccs2)cc1 | ? | ? | -56* | 16µM* | ? | -9%
COc1cc(/C=N/Nc2nc(C)cc(C)n2)ccc1OC(=O)c1ccco1 | 24% | 14% | 34 | -24% | -14% | 6%
Cc1ccc(NC(=O)c2nn(Cc3ccccc3)c(=O)c3ccccc23)cc1 | 3% | . | . | . | . | .
CC1CCc2sc(C(=O)OCC(=O)NCc3ccc(F)cc3)cc2C1 (stereo not given) | -10% | 21µM* | 7 | 21µM* | 15µM* | ?
CCOC(=O)c1cc2c(=O)n3ccccc3nc2n(CC(C)C)c1=NC(=O)c1cc2ccccc2o1 | 2% | . | . | -2% | -1% | .
